Where “and” joins values, the source holds several entries; their conditions need not be identical. Equal values may be shown once. Records with an inconclusive call do not appear. Calls of active or inactive are those of the source. Cut-off read from the data, not from the text of the source, unless noted: active = inhibition above about 80%; inactive = the rest.
What was measured:
[1] = sensitizers of A549 cells to miR-34 induction, primary screen, imaging, A549 dox-inducible miR-34, nuclei and caspase counts (AID 1347080;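 active = compounds whose cell count with miR-34 switched on is under 0.7 times the count with it off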); settings: A549 miR-34 inducible, Hoechst nuclei count, 48 h
[2] = SU-DIPG-XXV glioma cell viability, MIPE5.0 library, qHTS (AID 1347068; cut-off not given, nearly all actives have IC50 up to about 30 µM)
[3] = survival rescue of mitochondrial mutant cells in low glucose, primary screen, MELAS cybrids, Rieske KO mouse fibroblasts, CellTiter-Glo (AID 1508586;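 active = mean z-score across replicates of 1.96 or higher in either the MELAS or the Rieske mutant cell line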;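 note: z relative to plate mean and SD of compound and empty wells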)
[4] = LFS_MB_P medulloblastoma growth inhibition, cell-based, chromothripsis tumors, cisplatin or BGB combos (AID 1671449); settings: LFS_MB_P medulloblastoma cells;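 note: cells exposed for 96 hours; 0% = vehicle DMSO and 100% = killing by high DMSO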
[5] = HDN33 neuroblastoma growth inhibition, cell-based, chromothripsis tumors, cisplatin or BGB combos (AID 1671450); settings: HDN33 neuroblastoma cells, stronger effect = higher value;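 note: cells exposed to compound for four days; 0% = vehicle DMSO and 100% = cell killing by high DMSO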
[6] = ICB984 medulloblastoma cell growth inhibition, synergistic combos for chromothripsis tumors, cisplatin or BGB combos (AID 1671451; call rule not given here;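 note: cells exposed for 96 hours before readout; 0% = vehicle DMSO and 100% = killing by high DMSO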); settings: ICB984 medulloblastoma cells, drug combinations, stronger effect = higher value
[7] = LFS_MB_1R medulloblastoma cell growth inhibition, synergistic combos for chromothripsis tumors, cisplatin or BGB combos (AID 1671452); settings: LFS_MB_1R medulloblastoma cells, stronger effect = higher value;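 note: cells exposed for 96 hours before readout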
[8] = HTB85 osteosarcoma cell growth inhibition, synergistic combos for chromothripsis tumors, BGB or cisplatin IC20 combos (AID 1671453); settings: HTB85 osteosarcoma cells, drug combinations, stronger effect = higher value;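 note: cells exposed for 96 hours before readout; 0% = vehicle DMSO and 100% = high DMSO killing control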
[9] = CRL2098 osteosarcoma cell growth inhibition, synergistic combos for chromothripsis tumors, BGB or cisplatin IC20 combos (AID 1671454); settings: CRL2098 osteosarcoma cells, drug combinations, stronger effect = higher value;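 note: cells exposed for 96 h before readout; 0% = vehicle DMSO and 100% = killing by high DMSO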
[10] = HD-MB03 medulloblastoma cell growth inhibition, synergistic combos for chromothripsis tumors, BGB or cisplatin IC20 combos (AID 1671455; in the data active = inhibition above about 83%;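 note: 0% = vehicle DMSO and 100% = high DMSO as cytotoxic control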); settings: HD-MB03 medulloblastoma cells, stronger effect = higher value
[11] = UWB1.289 ovarian carcinoma cell growth inhibition, synergistic combos for chromothripsis tumors, BGB or cisplatin combos (AID 1671456); settings: UWB1.289 ovarian carcinoma cells, stronger effect = higher value;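 note: cells exposed to compound for four days; 0% = vehicle DMSO and 100% = killing by high DMSO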
[12] = LFS_MB_2R medulloblastoma cell growth inhibition, synergistic combos for chromothripsis tumors, cisplatin combos (AID 1671457); settings: LFS_MB_2R medulloblastoma cells, stronger effect = higher value;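 note: cells exposed to compound for four days before readout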
[13] = MDA-MB-436 breast carcinoma cell growth inhibition, synergistic combos for chromothripsis tumors, BGB or cisplatin combos (AID 1671458; call rule not given here;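 note: cells exposed for 96 hours; 0% = vehicle DMSO and 100% = killing by high DMSO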); settings: MDA-MB-436 breast carcinoma growth inhibition, drug combinations, stronger effect = higher value
[14] = UWB1.289_BRCA1 ovarian cancer growth, cell-based, BGB or cisplatin combinations (AID 1671459); settings: UWB1.289 BRCA1 ovarian carcinoma, drug combinations, stronger effect = higher value
[15] = human astrocyte viability loss, single and combined drugs, cytotoxicity control for chromothriptic childhood tumor combination screen, cell-based, BGB or cisplatin IC20 combos (AID 1671460); settings: Human astrocytes, drug combinations, stronger effect = higher value;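 note: cells exposed to compounds for 96 hours before viability readout; 0% = vehicle and 100% = killing control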
[16] = growth inhibition of BT084 medulloblastoma cells, cell-based, ICGC_MB145, cisplatin and BGB IC40 combos (AID 1671461); settings: drug combinations, stronger effect = higher value;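 note: cells exposed to drugs for 96 hours; 0% = vehicle DMSO and 100% = high DMSO full killing control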
[17] = growth inhibition of RCMB18 medulloblastoma cells, cell-based, cisplatin and BGB IC40 combos (AID 1671462); settings: stronger effect = higher value;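 note: cells exposed to compound for four days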
[18] = growth inhibition of CRL1545 osteosarcoma cells, cell-based, cisplatin and BGB IC20 combos (AID 1671464); settings: stronger effect = higher value;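 note: cells exposed to compound for 96 hours before readout; 0% = vehicle DMSO and 100% = high DMSO killing control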
[19] = stronger effect = lower value, cell number ratio, induced over uninduced
[20] = measured here: relative caspase fold change +Dox/-Dox
[21] = measured here: total cells with miR-34 induction, stronger effect = lower value
[22] = measured here: total cells without miR-34 induction
[23] = measured here: combination with BGB IC40, at 0.05 µM
[24] = measured here: with BGB IC20 combination, at 0.5 µM
[25] = measured here: with cisplatin IC20 combination, at 0.5 µM
[26] = measured here: combination with cisplatin, at 0.5 µM
[27] = measured here: combination with cisplatin, at 5 µM

C1CCC(NC(=NC2C3CC4CC(C3)CC2C4)N2CCOCC2)CC1 (stereo unspecified)
fold change [1, 19]: 1.04 (inactive)
fold change [1, 20]: 1.05
cell count [1, 21]: 5720
cell count [1, 22]: 5520

CC[C@@H]1[C@H](F)C(=O)N[C@@H]1COc1nccc2cc(C(N)=O)c(OC)cc12
outcome [2]: inactive

Cc1ccc(Nc2cc(N[C@@H]3CCCC[C@@H]3N)nnc2C(N)=O)nc1C
outcome [2]: inactive

CC=CCC(C)C(O)C1C(=O)NC(CC)C(=O)N(C)CC(=O)N(C)C(CC(C)C)C(=O)NC(C(C)C)C(=O)N(C)C(CC(C)C)C(=O)NC(C)C(=O)NC(C)C(=O)N(C)C(CC(C)C)C(=O)N(C)C(CC(C)C)C(=O)N(C)C(C(C)C)C(=O)N1C (stereo unspecified)
fold change [1, 19]: 1.07 (inactive) and 0.992 (inactive)
fold change [1, 20]: 0.343 and 1.41

COc1ccc(-c2cnc3c(-c4cccc5ncccc45)cnn3c2)cc1
outcome [2]: inactive
fold change [1, 19]: 0.802 (inactive)
fold change [1, 20]: 0.646
cell count [1, 21]: 4530
cell count [1, 22]: 5640
z-score ([3]; MELAS cybrid survival, CellTiter-Glo 48 h, stronger effect = higher value): -0.0268 (inactive)
z-score ([3]; Rieske KO mouse fibroblast survival, CellTiter-Glo 72 h): -0.688

O=C(CCCC[C@@H]1SC[C@@H]2NC(=O)N[C@@H]21)NCCCC[C@H](NC(=O)CCN1C(=O)C=CC1=O)C(=O)O
fold change [1, 19]: 0.911 (inactive)
fold change [1, 20]: 0.469
cell count [1, 21]: 5380
cell count [1, 22]: 5910

CCC1CCCCN1C(=O)n1ncc(C(O)(c2ccccc2)c2ccccc2)n1 (stereo unspecified)
outcome [2]: inactive

CS(=O)(=O)c1ccc(-c2nnc(/C=C/c3nnc(-c4ccc(C#N)cc4)o3)n2-c2ccccc2Cl)nc1
outcome [2]: inactive
inhibition ([4]; at 0.5 µM, stronger effect = higher value): 1.48% (inactive)
inhibition ([4]; measured here: combination with BGB IC20, at 0.005 µM): 2.99%
inhibition ([4]; measured here: combination with BGB IC40, at 0.005 µM): 6.48%
inhibition [4, 23]: 30.7%
inhibition ([4]; measured here: combination with cisplatin, at 0.5 µM, stronger effect = higher value): -5.01%
inhibition ([4]; measured here: combination with cisplatin, at 5 µM, stronger effect = higher value): -36.6%
inhibition ([5]; BGB combo, at 5 µM): 21%
inhibition ([5]; at 0.5 µM): 30.9% (inactive)
inhibition ([5]; cisplatin combo, at 5 µM): 23.5%
inhibition [5, 24]: 33.7%
inhibition [5, 25]: 23.2%
inhibition ([5]; single agent, at 5 µM): 31.3%
inhibition ([6]; BGB IC20 combo, at 0.005 µM): -3.28%
inhibition ([6]; BGB IC40 combo, at 0.005 µM): -14.7%
inhibition ([6]; BGB IC40 combo, at 0.05 µM): -5.67%
inhibition ([6]; at 0.5 µM): -26.5% (inactive)
inhibition ([6]; cisplatin combo, at 0.05 µM): -9.85%
inhibition ([6]; cisplatin combo, at 0.5 µM): -33.8%
inhibition ([6]; cisplatin combo, at 5 µM): -19.1%
inhibition ([6]; measured here: 5 uM single agent, at 5 µM): -5.85%
inhibition ([7]; at 0.5 µM): -3.64% (inactive)
inhibition [7, 23]: 0.706%
inhibition [7, 26]: -21.2%
inhibition [7, 27]: -35.8%
inhibition ([8]; at 0.5 µM): 15.7% (inactive)
inhibition ([8]; measured here: with BGB IC20, at 0.5 µM): 7.63%
inhibition ([8]; measured here: with BGB IC20, at 5 µM): -0.396%
inhibition ([8]; measured here: with cisplatin IC20, at 0.5 µM): 4.78%
inhibition ([8]; measured here: with cisplatin IC20, at 5 µM): 9.69%
inhibition ([8]; single agent, at 5 µM): 38.8%
inhibition ([9]; at 0.5 µM): 7.89% (inactive)
inhibition ([9]; measured here: combination with BGB at IC20, at 0.5 µM): 3.4%
inhibition ([9]; measured here: combination with cisplatin at IC20, at 0.5 µM): 15.6%
inhibition ([10]; at 0.5 µM): 11.5% (inactive)
inhibition ([10]; measured here: combo with BGB at IC20, at 0.5 µM): 0.481%
inhibition ([10]; measured here: combo with cisplatin at IC20, at 0.5 µM): 19.9%
inhibition ([11]; at 0.5 µM): 15.3% (inactive)
inhibition ([11]; measured here: inhibition with BGB combination, at 0.05 µM): 0.045%
inhibition ([11]; measured here: inhibition with cisplatin combination, at 0.05 µM): 15.1%
inhibition ([12]; at 0.5 µM): -0.5% (inactive)
inhibition [12, 26]: 14.1%
inhibition [12, 27]: -1.82%
inhibition ([13]; at 0.5 µM): 7.83% (inactive)
inhibition ([13]; measured here: BGB combination, at 0.5 µM): -1.04%
inhibition ([13]; measured here: BGB combination, at 5 µM): -5.11%
inhibition ([13]; measured here: cisplatin combination, at 0.5 µM): 9.17%
inhibition ([13]; measured here: cisplatin combination, at 5 µM): 11.5%
inhibition ([14]; BGB combination, concentration series, at 5 µM): 22.9%
inhibition ([14]; at 0.5 µM): 12.5% (inactive)
inhibition ([14]; cisplatin combination, concentration series, at 5 µM): 17.8%
inhibition ([15]; at 0.5 µM): 40.8% (inactive)
inhibition ([15]; measured here: combo with BGB IC20, at 0.5 µM): 29.7%
inhibition ([15]; measured here: combo with cisplatin IC20, at 0.5 µM): 52.2%
inhibition ([16]; at 0.5 µM): -12.2% (inactive)
inhibition ([16]; cisplatin combination, at 0.5 µM): 3.06%
inhibition ([16]; cisplatin combination, at 5 µM): 6.23%
inhibition ([16]; measured here: BGB IC40 combination 0.05 uM, at 0.05 µM): -3.22%
inhibition ([16]; single agent, at 5 µM): -30%
inhibition ([17]; at 0.5 µM): 3.73% (inactive)
inhibition ([17]; cisplatin combo, at 5 µM): 7.03%
inhibition ([17]; measured here: BGB IC40 combination, at 0.05 µM): -6.83%
inhibition [17, 26]: 19.3%
inhibition ([17]; single agent, at 5 µM): -0.278%
inhibition ([18]; at 0.5 µM): -40.3% (inactive)
inhibition [18, 24]: -43.6%
inhibition [18, 25]: -38.6%
inhibition ([18]; single agent, at 0.05 µM): -1.31%
inhibition ([18]; single agent, at 5 µM): -32.2%

COc1nnc2ccc(N3CCC(c4ccc(OCCN5CCN(C)C(=O)[C@H]5C)cc4)CC3)nn12
outcome [2]: inactive

C[C@]12CCC3[C@@H](CC[C@H]4NC(=O)C=C[C@]34C)[C@@H]1CC[C@@H]2C(=O)Nc1cc(C(F)(F)F)ccc1C(F)(F)F (stereo partly specified)
outcome [2]: inactive

O=C(O)CCCCCC[C@@H]1C(=O)NC(=O)N1CCC(O)C1CCCCC1 (stereo partly specified)
fold change [1, 19]: 1.01 (inactive)
fold change [1, 20]: 2.01
cell count [1, 21]: 5520
cell count [1, 22]: 5460

C=CC(=O)N1CCC(CNc2ncnc(N)c2-c2ccc(Oc3ccccc3)cc2)CC1
outcome [2]: inactive

CCCCC[C@H](O)/C=C/[C@H]1[C@H](O)CC(=O)[C@@H]1C/C=C\CCCC(=O)OC
fold change [1, 19]: 0.938 (inactive)
fold change [1, 20]: 1.71
cell count [1, 21]: 5670
cell count [1, 22]: 6040

C=CC(=O)N1CCC(C2CCNc3c(C(N)=O)c(-c4ccc(Oc5ccccc5)cc4)nn32)CC1 (stereo unspecified)
outcome [2]: inactive

Reference: PubChem BioAssay
